From PubChem BioAssay (Tox21)
Records with an inconclusive call do not appear. Where a call stands in place of a potency, no number is given. Unmarked numbers belong to inactive results. Activity calls are given as the source filed them. Calls follow the shape of the dose curve; as a rule, active = well fitted inhibition curve with a large enough effect in the repeat runs; inconclusive = weak or mixed curves, or effect the other way; inactive = no such curve, though single readings can be large or run the other way.

Assay: qHTS assay to identify small molecule antagonists of the retinoic acid receptor (RAR) signaling pathway (AID 1159552; also: nearly all actives have a fitted effect of over 50% in size)
Conditions: C3RL4 RARE luciferase reporter, retinol-stimulated, 6 h; series mostly up to 92.4 µM
From the text: National Center for Advancing Translational Sciences [NCATS]
NIH Chemical Genomics Center [NCGC]
U.S. Environmental Protection Agency [EPA]
National Institutes of Environmental Health Sciences [NIEHS]
National Toxicology Program [NTP]
U.S. Food and Drug Administration [FDA]
All-trans Retinoic acid (atRA) is the potent natural metabolite of retinol and plays an important role in normal embryonic development and maintenance of cellular phenotype in adult animals. atRA is the activating ligand for the retinoic acid receptors (RARs) which form heterodimers with retinoid X receptors (RXRs) on the retinoic acid response element (RARE). Through activation of the RAR/RXRs nuclear receptors, atRA regulates the transcription of a large number of protein-coding genes and regulatory RNAs. Intracellular levels of atRA are controlled by the retinol signaling pathway (RSP) that regulates the biosynthesis and catabolism of atRA to maintain physiological levels. Chemicals that interfere with the RSP can cause abnormal intracellular levels of atRA and therefore are potential developmental toxicants. To assess compounds for the potential adverse effect on embryonic development through interfering with retinol signaling, a cell-based RARE luciferase reporter gene assay was used. C3RL4 cell line (OARSA/CFSAN/FDA, Laurel, MD) was used to screen Tox21 10K compound library for identifying inhibitors of the RSP.
Tox21 Assay Protocol Summary:
C3RL4 cells were seeded at 1,000/well in 4 uL of assay medium into white solid 1,536-well tissue culture plates (Greiner Bio-One North America Inc. Monroe, NC) using a Multidrop Combi (Thermo Scientific, Waltham, MA) dispenser. After incubation at 37 C and 5% CO2 for an overnight, 23 nL of compounds dissolved in DMSO, positive control or DMSO only were transferred by a Pintool station (Kalypsys, San Diego, CA). One ul of 1 uM (final concentration) of Retinol was added right after the compound addition by using a Flying Reagent Dispenser (FRD) (Aurora Discovery, San Diego, CA). After 6 hr incubation at 37 C and 5% CO2, 5 uL of Amplite Luciferase reagent (AAT Bioquest Inc. Sunnyvale, CA) was added to each assay plate using an FRD. Luminescence was quantified on a ViewLux plate reader (PerkinElmer, Waltham, MA) after 30 min incubation at room temperature.
Potency is read from the fitted curve at half-maximal effect.

With `CCOC(=O)c1ccc(NC(=O)CN2CCCCC2)cc1` as the molecule, how does the Potency read?
The Potency was “inactive”.

With `O=C(O)CCC(=O)OC[C@@H](NC(=O)C(Cl)Cl)[C@H](O)c1ccc([N+](=O)[O-])cc1` as the molecule, how does the Potency read?
Its Potency is “inactive”.

With `O=C1OC[C@H](Cc2cccc(O)c2)[C@H]1Cc1cccc(O)c1` as the molecule, how does the Potency read?
The Potency was “inactive”.

With `FC(F)(F)C(F)(F)C(F)(F)C(F)(F)CCI` as the molecule, how does the Potency read?
Its Potency is “inactive”.

For `CC(=O)OCC(=O)[C@@]1(OC(C)=O)[C@@H](C)C[C@H]2[C@@H]3C[C@H](F)C4=CC(=O)C=C[C@]4(C)[C@@]3(F)[C@@H](O)C[C@@]21C`, which Potency is on record?
Its Potency is “inactive”.

Which Potency does the source give for `CC1CCCC(=O)C1=O` (stereo not given) here?
The Potency was “inactive”.

For `COc1ccc(/C=C/C(=O)c2ccc(OC)cc2OC)cc1`, which Potency is on record?
Its Potency is “inactive”.

Which Potency does the source give for `Cc1cccc2sc(N)nc12` here?
Its Potency is “inactive”.

For `O=C1[C@@H]2[C@H]3CC[C@H](C3)[C@@H]2C(=O)N1CCCCN1CCN(c2ncccn2)CC1`, which Potency is on record?
The Potency was “inactive”.

Which Potency does the source give for `CC(=O)NNC(C)=O` here?
Its Potency is “inactive”.

For `Cc1ccc(NC(=O)N(C)C)cc1NC(=O)N(C)C`, which Potency is on record?
The Potency was “inactive”.

With `CN(C)CC/C=C1\c2ccccc2Sc2ccc(Cl)cc21` as the molecule, how does the Potency read?
The Potency was 29.8 µM (active).

Which Potency does the source give for `COc1ccc(C)cc1` here?
Its Potency is “inactive”.

With `O=C(O)CCS` as the molecule, how does the Potency read?
The Potency was “inactive”.

Which Potency does the source give for `Nc1ccc(F)cc1` here?
The Potency was “inactive”.

For `CC(C)(C)NCC(O)COc1cccc2c1C[C@H](O)[C@H](O)C2` (stereo not given in full), which Potency is on record?
Its Potency is “inactive”.

For `Cc1cccc(C)c1NC(=O)c1cc(S(N)(=O)=O)c(Cl)cc1O`, which Potency is on record?
Its Potency is “inactive”.

Which Potency does the source give for `CC/C=C\C/C=C\C/C=C\CCCCCCCC(=O)OCC` here?
Its Potency is “inactive”.

With `CC(=O)OCC1=C(C(=O)O)N2C(=O)[C@@H](NC(=O)CSc3ccncc3)[C@H]2SC1` as the molecule, how does the Potency read?
The Potency was “inactive”.

Which Potency does the source give for `CC(=O)OCC(C)C` here?
The Potency was “inactive”.

With `CCCc1nc2c(C)cc(-c3nc4ccccc4n3C)cc2n1Cc1ccc(-c2ccccc2C(=O)O)cc1` as the molecule, how does the Potency read?
Its Potency is “inactive”.

With `CC(C)(C)C(O)/C=C/c1ccc2c(c1)OCO2` (stereo not given) as the molecule, how does the Potency read?
Its Potency is “inactive”.

For `COC(OC)OC`, which Potency is on record?
The Potency was “inactive”.

With `CC1CCC(C(C)CS)CC1S` (stereo not given) as the molecule, how does the Potency read?
Its Potency is “inactive”.

Which Potency does the source give for `Nc1ccc(N=Nc2ccc(N)cc2)cc1` here?
Its Potency is “inactive”.

Which Potency does the source give for `NC(=O)c1ccccc1[N+](=O)[O-]` here?
Its Potency is “inactive”.

With `CC(CN(CCN(CC(C)OCCO)CC(C)OCCO)CC(C)OCCO)OCCO` (stereo not given) as the molecule, how does the Potency read?
Its Potency is “inactive”.

For `CCOC(=O)c1c(N)sc2c1CCN(Cc1ccccc1)C2`, which Potency is on record?
The Potency was “inactive”.

With `O=C(O)c1cccc(Oc2ccccc2)c1` as the molecule, how does the Potency read?
Its Potency is “inactive”.

Which Potency does the source give for `Cc1ccc2c(c1[N+](=O)[O-])C(=O)c1ccccc1C2=O` here?
Its Potency is “inactive”.

With `CCCCCCCCCCCCCOC(=O)CCSCCC(=O)OCCCCCCCCCCCCC` as the molecule, how does the activity, negative = inhibition read?
The activity, negative = inhibition was -11.1% [at 19 µM].

For `COc1ccc(N)c([N+](=O)[O-])c1`, which Potency is on record?
Its Potency is “inactive”.

Which Potency does the source give for `CC(C)COC(=O)c1ccc(O)cc1` here?
The Potency was “inactive”.

Which Potency does the source give for `CCN(CC)c1ccc(C(=C2C=CC(=[N+](CC)CC)C=C2)c2ccc(S(=O)(=O)O)cc2S(=O)(=O)[O-])cc1` here?
Its Potency is 24.3 µM (active).

Which Potency does the source give for `CC(C)c1ccc(C#N)cc1` here?
Its Potency is “inactive”.

With `CC[C@H]1OC(=O)[C@H](C)[C@@H](O[C@H]2C[C@@](C)(OC)[C@@H](O)[C@H](C)O2)[C@H](C)[C@@H](O[C@@H]2O[C@H](C)C[C@H](N(C)C)[C@H]2O)[C@](C)(O)C[C@@H](C)C(=O)[C@H](C)[C@@H](O)[C@]1(C)O` as the molecule, how does the Potency read?
Its Potency is “inactive”.

With `CC(C)(C)S` as the molecule, how does the Potency read?
The Potency was “inactive”.

For `Cc1cc(CCC(=O)OCCOCCOCCOC(=O)CCc2cc(C)c(O)c(C(C)(C)C)c2)cc(C(C)(C)C)c1O`, which Potency is on record?
The Potency was “inactive”.

For `CCN(CC)C(=O)N1CCN(C)CC1`, which Potency is on record?
Its Potency is “inactive”.

With `CCc1ccc(C)cc1` as the molecule, how does the Potency read?
Its Potency is “inactive”.
